Sampled rows, rich in hits. Any-hit rate of the full collection: about 3.5%.
BoNT-F LC inh – BoNT/F light chain protease inhibitors, primary screen, biochemical, flow cytometry, MLPCN library. Botulinum neurotoxin type F light chain protease (Clostridium botulinum). AID 588497, 2011. 360,000 compounds, 0.22% hits. inhibition, % at 10 µM. Multiplex microsphere protease cleavage assay; in the data active = inhibition above about 35%, passing the limit was not always enough; inconclusive = no clear call, values can overlap the other calls; note: plate controls were buffer without enzyme for full effect and enzyme alone for no effect
BoNT-A LC inh2 – BoNT/A light chain protease inhibitors, primary screen, biochemical, flow cytometry, MLPCN library; inhibition, % at 10 µM; 360,000 compounds, 0.17% hits; AID 588499, 2011; multiplex microsphere protease substrate cleavage; note: plate controls were buffer without enzyme for full effect and enzyme alone for no effect
Autofluor counter – flagged as autofluorescent in microsphere protease counterscreen; 360,000 compounds, 3.1% hits; fluorescence intensity (test concentration not listed); compound autofluorescence counterscreen, microsphere flow cytometry; stronger effect = higher value; AID 624483; in the data active = fluorescence intensity above about 16000; inconclusive = no clear call, values can overlap the other calls
3CLpro inhibitor – SARS-CoV 3CLpro protease inhibitors, primary screen, biochemical, quenched FRET. recombinant SARS-CoV 3CLpro, quenched FRET peptide cleavage. Replicase polyprotein 1ab (Severe acute respiratory syndrome coronavirus), P0C6X7. 290,000 compounds, 0.14% hits. inhibition, % at 6 µM; in the data active = inhibition above about 12%
Anthrax LF inh2 – Bacillus anthracis LF protease inhibitors, primary screen, biochemical, multiplex microsphere, MLPCN library | Lethal factor (Bacillus anthracis), P15917 | multiplex microsphere protease cleavage assay | AID 588501, 2011 | inhibition, % at 10 µM | 360,000 compounds, 0.12% hits; note: plate controls were buffer without enzyme for full effect and enzyme alone for no effect
Starred values were filed as active, the others as inactive; ? = inconclusive; nt = no result shown. Cut-off read from the data, not from the text of the source, unless noted: active = inhibition above about 30%; inconclusive = no clear call, values can overlap the other calls; inactive = below that.

SMILES	BoNT-F LC inh	BoNT-A LC inh2	Autofluor counter	3CLpro inhibitor	Anthrax LF inh2
Cn1c(=O)n(Cc2ccccc2)c(=O)c2c1nc1n2CCCN1CCc1ccccc1	-3	?	23593*	-2	-5
O=C(NCc1ccco1)c1ccccc1NS(=O)(=O)c1ccc(Br)s1	0	0	22236*	5	-4
CCCCOc1ccc(C(O)(CCC)CCN2CCOCC2)cc1 (configuration not stated)	-4	1	2014	-4	1
CCOC(=O)c1c(C)nc2c(c1-c1cc(OC)c(OC)c(OC)c1)C(=O)c1ccccc1-2	5	?	19026*	0	-1
CC(=O)c1cc(-c2ccccc2)n(CC(=O)N2CCC(C)CC2)c1C	-4	?	17028*	4	0
N#Cc1c(N2CCCCC2)nc(N2CCCCC2)c2c1CCN(Cc1ccccc1)C2	-1	?	18858*	-2	12
CCS(=O)(=O)C(=C(Nc1ccc(OC)cc1)Nc1ccc(OC)cc1)S(=O)(=O)CC	-8	-2	22992*	-4	-7
CCC(=NCc1ccccc1)c1c(C(F)(F)F)[nH]n(-c2nc3ccccc3s2)c1=O	-2	-2	16663*	0	-4
O=C(NCCc1ccccc1)C1CCCN(S(=O)(=O)c2cccc3nonc23)C1 (configuration not stated)	-1	0	2700	-3	-2
Cc1cccc(NC(=S)N2N=CCC2c2ccccc2)c1 (configuration not stated)	-5	-2	17190*	4	-1
COc1cc2[nH]c(=O)n(CCCC(=O)NCCc3ccccc3)c(=O)c2cc1OC	-2	-2	7411	8	2
Cc1ccc(CSCC(=O)Nc2ccc3c(c2)OCO3)cc1	-1	0	22179*	1	-5
Cc1nn(CC(=O)O)c(C)c1C	3	2	21501*	-1	-3
O=C(NCCCN1CCCC1=O)c1cc(COc2ccc(F)cc2F)on1	-7	-2	6100	1	-3
Cc1nc(SCC(N)=O)c([N+](=O)[O-])[nH]1	0	-1	4755	4	2
CCOC(=O)c1c(CN2CCCCC2)oc2ccc(O)cc12	-1	0	2416	-3	-2
Cc1ccc(-c2nc3c(Cl)cc(C(F)(F)F)cn3c2Cc2cccc(F)c2)cc1	-8	0	6219	nt	-4
CCC(C)NCCCCOc1ccc(C)cc1[N+](=O)[O-] (configuration not stated)	-1	0	20177*	1	0
COc1ccccc1C1=NOC(COc2ccc3c(C)cc(=O)oc3c2)C1 (configuration not stated)	44*	0	3715	-7	?
O=C(OCn1ncc(Cl)c(Cl)c1=O)c1ccc(C(F)(F)F)cc1	-2	-2	10280	6	2
COc1ccccc1NC(=O)C1CCCN(c2nc(C)cc(C)n2)C1 (configuration not stated)	0	-1	9034	3	-2
CCCCNC(=O)c1c(C)cc(=O)oc1C	0	2	22316*	3	-1
Cc1ccc(C)c(NC(=O)CSc2nnc([C@@H](N)Cc3ccccc3)o2)c1	-5	-3	24097*	-2	-4
Cc1ccc(CNC(=O)C(NS(=O)(=O)c2ccc3nc(C)sc3c2)C(C)C)cc1 (configuration not stated)	-16	-1	5079	-5	-9
CCOC(=O)c1ccc(NC(=O)c2nc[nH]c2C(=O)N2CCC(C)CC2)cc1	-9	-1	4021	nt	6
SMILES	BoNT-F LC inh	BoNT-A LC inh2	Autofluor counter	3CLpro inhibitor	Anthrax LF inh2
COCCNC(=O)CN1CCC(NC(=O)Nc2ccccc2)CC1	-7	?	?	1	2
CCC(C)NC(=O)N[C@@H](CCSC)C(=O)OC (some centres not stated)	-4	-1	10858	1	1
COc1ccc2c(c1)C=C(C(=O)NCc1ccc(Cl)cc1)CO2	4	4	20111*	-4	-1
COC(=O)c1ccc(COc2ccc(Cl)cc2)o1	-2	1	3301	0	-6
Cc1ccc(C(=O)NC(C)c2ccc3c(c2)OCO3)s1 (configuration not stated)	-3	0	4079	0	-2
O=C(COC(=O)c1ccc(Br)o1)NCC1CCCO1 (configuration not stated)	5	3	21346*	-1	2
Cc1ccc2[nH]cc(C(=O)CN3CCN(C)CC3)c2c1	-2	?	23399*	-4	-2
CCCCc1c(O)nc(SCC(=O)N2CCCCC2)[nH]c1=O	-11	-1	3272	6	-10
Cc1oc(-c2ccc(Cl)cc2)nc1CN1CCC(C(=O)NCc2cccnc2)CC1	-6	-2	16967*	3	-2
COc1cccc(-c2cc(C(F)(F)F)nc(-n3cncn3)n2)c1	-2	?	25001*	-2	-2
COc1ccc(S(=O)(=O)N(C)CC(=O)N2CCN(C)CC2)cc1C	-4	-2	23309*	-4	0
COC(=O)CSc1nnc2n1C(C)(C)Cc1ccccc1-2	3	-1	16446*	0	0
CCOC(=O)CSc1nc2c(sc(=S)n2Cc2ccco2)c(=O)n1-c1ccccc1	4	0	11224	5	-2
CC1CCCCC1NC(=O)C1CCN(S(=O)(=O)N2CCOCC2)CC1 (configuration not stated)	0	0	11248	1	0
CCOc1ccccc1C(=O)Oc1ccc2ccc(=O)oc2c1	-4	-2	3983	3	-4
O=C(CN1CCc2ccccc21)NCc1ccccc1Cl	1	0	2742	2	-1
CCOC(=O)C1(S(=O)(=O)c2ccccc2)CCN(Cc2ccc(Cl)cc2)CC1	-14	0	10699	1	-5
CCCn1nnnc1-c1cccc(Cl)c1	1	1	20165*	0	2
Cc1onc(-c2ccccc2Cl)c1C(=O)NCCCc1ccccc1	-12	1	5468	2	0
CCn1c(-c2nonc2NC(=O)c2ccccc2)nc2ccccc21	1	0	20786*	-9	-1
CCOc1ccc(N2CSC(=S)N(c3ccc(OCC)cc3)C2)cc1	?	0	3691	-1	32*
CCN(CC)C(=O)Cn1cc(/C=C(\C#N)C(=O)N2CCN(c3ccccc3)CC2)c2ccccc21	8	0	9749	4	1
CC(C)Sc1nc2ccccc2n1CC(=O)NCc1ccc2c(c1)OCO2	3	?	22521*	-2	-1
CCOc1ccc(-c2c(=O)n(OCc3nc4ccccc4[nH]3)c3ccccc3[n+]2[O-])cc1	?	-1	4265	0	12
CCCCOc1nc(N)nc(-c2ccccc2)n1	-3	0	22127*	0	0
COc1cccc(NC(=O)CN(C)C(=O)CNC(=O)c2ccc(C)s2)c1	12	1	?	nt	3
